These results are taken from the OligoGym collection.
Note: reference of the scale not given here.

The target of one assay is ELF2. The assay can be described thus: pooled miR-30 sensor sort-seq; sequence = guide strand. Particulars: shRNA.
In turn, TTTGTCATCATCTATGACCACT displayed a sensor-assay potency score (higher = more potent) of -0.807.

Sequence TTTCACTTTTGTCATCATCTAT had a sensor-assay potency score (higher = more potent) of -0.516. Take TATCCTTGAACTGATATACAAG: the sensor-assay potency score (higher = more potent) is -1.19. Turning to TGATTTTCTACTCCATTGCTGG, the sensor-assay potency score (higher = more potent) is -0.423.

TTGAACTGATATACAAGCCTCT displayed a sensor-assay potency score (higher = more potent) of 0.343. On the same count and under the same terms, with TAATCTGGCACTTGGAACTGGC the figure was -0.333. Sequence TTGTCTTATCTGTACAGTGTGC returned a sensor-assay potency score (higher = more potent) of -0.612. As for TAGATCTAAAAGAAACTCCCAC, the sensor-assay potency score (higher = more potent) stood at 0.171.

For TATGTTTTTCGGCATATCCTTG, the sensor-assay potency score (higher = more potent) was -0.943. The sequence TATGACTGCACTGATAACTCGA registered a sensor-assay potency score (higher = more potent) of 0.372.

Another assay concerns the target EMD. The assay is described as above. The settings on record: shRNA.
As for TAATAGGACAGGTCCAGGGAGC, the sensor-assay potency score (higher = more potent) was -1.25. In turn, AAGAAGACAAAAGATCGTCATC yielded a sensor-assay potency score (higher = more potent) of -1.25. TTCTTCTCGTAAAGCCTACGAG came in with a sensor-assay potency score (higher = more potent) of -0.852. TAGTAGTCGTCATTGTAGCCCT displayed a sensor-assay potency score (higher = more potent) of -0.272. Take TAGTCGTCATTGTAGCCCTTGC: the sensor-assay potency score (higher = more potent) is -0.858. TACATATCTGCATCCCCTCTAG came in with a sensor-assay potency score (higher = more potent) of -0.434.

With TACGAGTTGATCCTACTACAGG, the sensor-assay potency score (higher = more potent) is -1.33. With TAGTGCGTGATGCTCTGGTAGG, the sensor-assay potency score (higher = more potent) was -0.899. On to AAAGCCTACGAGTTGATCCTAC, for which the sensor-assay potency score (higher = more potent) was -0.00514. As for TAGCTCTCTTCATAGTAGTCGT, the sensor-assay potency score (higher = more potent) was -0.538.

TCGAAGATCTTCTTCTCGTAAA showed a sensor-assay potency score (higher = more potent) of -1.01. Same read-out and setting: to AAGATCGTCATCATGCACCTGG belongs 0.638.

Sequence TAGGATAATAGGACAGGTCCAG had a sensor-assay potency score (higher = more potent) of -0.423. With TAAAGCGTCCTCTTTCTTGGGA, the sensor-assay potency score (higher = more potent) amounted to 0.267. On to TGCTCTGGTAGAGTAAAGCGTC, for which the sensor-assay potency score (higher = more potent) is -0.878. ATCGTCATCATGCACCTGGTGA showed a sensor-assay potency score (higher = more potent) of -0.488. TGGTGAAGTAGCTCTCTTCATA showed a sensor-assay potency score (higher = more potent) of -1.46. Take AATGAAGTCACTGACTGGCGGA: the sensor-assay potency score (higher = more potent) was -0.824.

Sequence TCGTACTCGAAGATCTTCTTCT registered a sensor-assay potency score (higher = more potent) of 0.284. With TACTCGAAGATCTTCTTCTCGT, the sensor-assay potency score (higher = more potent) is -0.0297.
